# From PubChem BioAssay (NCI)
# This is part of a sample that, as a whole, favours compounds with a hit. Of some 83,000 tested, about 20% had one in any assay.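 Assay: single dose, 48 h. Readout: percent growth (0 = no net growth; negative = cell death). Active: <10.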 Values without a mark were called inactive. Calls of active or inactive are those of the source.
# Assays:
# Test in all cases: NCI-60 one-dose screen, 48 h (100 = growth as untreated, 0 = no growth, -100 = all killed)
# Details in all cases: 10 µM unless noted
# DU-145 prostate = test system: DU-145 prostate
# K-562 leukemia = test system: K-562 leukemia
# MALME-3M melanoma = test system: MALME-3M melanoma
# MDA-MB-231 breast = test system: MDA-MB-231 breast
# RXF 393 renal = test system: RXF 393 renal
# SF-268 CNS = test system: SF-268 CNS
# SF-295 CNS = test system: SF-295 CNS
# SF-539 CNS = test system: SF-539 CNS
# UACC-257 melanoma = test system: UACC-257 melanoma
# M14 melanoma = test system: M14 melanoma
Compound,growth (DU-145 prostate),growth (K-562 leukemia),growth (MALME-3M melanoma),growth (MDA-MB-231 breast),growth (RXF 393 renal),growth (SF-268 CNS),growth (SF-295 CNS),growth (SF-539 CNS),growth (UACC-257 melanoma),growth (M14 melanoma)
O=C(Nc1cccnc1Nc1ccc(Cl)cc1)c1cn(Cc2ccc(F)cc2)nn1,106%,108%,117%,83.9%,98.7%,103%,96.6%,94.5%,105%,101%
CCNC(=O)Oc1ccc(/C(=C(/C)Cc2ccc(OC)cc2)c2ccc(OCCN3CCCC3)cc2)cc1,87.1%,2.41% (active),80.6%,79.8%,76.3%,78.2%,79.3%,76.8%,105%,2.05% (active)
CC1(C)CCC(S(=O)(=O)c2ccc3c(c2)/C(=N\O)c2cc(S(=O)(=O)N4CCN(c5ccc(F)cc5O)CC4)ccc2-3)CC1,-46% (active),-78.4% (active),-70.5% (active),-63.7% (active),-90% (active),-54.4% (active),-57.1% (active),-88.2% (active),-80.6% (active),-81.9% (active)
O=C(c1ccc(F)c(Cl)c1)N1c2ccccc2Sc2ccccc21,90.3%,21.5%,64.1%,61%,70.8%,66.8%,64.3%,62.3%,61%,53.1%
COC(=O)c1c2c(n3ccc(C)cc13)C(=O)c1ccccc1C2=O,75.2%,60.8%,62.2%,77.9%,75.9%,74.9%,67.6%,94.8%,72.4%,63.5%
COc1ccc2nc(SCC(=O)Nc3ccccc3C)[nH]c2c1,105%,97.5%,96.9%,98.6%,105%,102%,93%,101%,90%,101%
CCOC(=O)Cn1c(=O)c2c3ccccc3n(C)c2n2nnc(-c3ccccc3)c12,91.8%,32.8%,93.5%,79.7%,119%,91%,115%,91.1%,109%,88.1%
O=C(NCc1ccc2c(c1)OCO2)NCC1CCCC(CNC(=O)NCc2ccc3c(c2)OCO3)C1 (stereo not given),108%,95.3%,108%,96.4%,106%,97.7%,101%,103%,104%,109%
COc1cc(C2Cc3ncccc3-c3[nH]c(=O)c4cccnc4c32)cc(OC)c1OC (stereo not given),23%,16.3%,77.6%,31%,8.5% (active),44.1%,1.73% (active),-18.8% (active),56.9%,10.3%
C[Se]C(=O)CC1=C2C=C(F)C=CC2/C(=C\c2ccc(S(C)=O)cc2)C1C (stereo not given),-50.5% (active),28.6%,-68.7% (active),-46% (active),6.68% (active),-28.2% (active),11.3%,-30.3% (active),-21.5% (active),7.44% (active)
O=C(O)c1cccc(N/C=C/C(=O)c2cc3cc(Br)ccc3oc2=O)c1,108%,119%,104%,93.6%,107%,90.4%,104%,96%,99.2%,94.2%
COC(=O)/C=C1/SC(=Nc2cccc(Cl)c2)N(CCc2c[nH]c3ccc(O)cc23)C1=O,14.4%,5.71% (active),42.6%,29.1%,10.7%,25.3%,64.2%,0.787% (active),31.9%,13%
CN1CCN(Cc2ccc(NC(=O)c3cncc(C#Cc4cnn5ccccc45)c3)cc2C(F)(F)F)CC1,4.16% (active),1.13% (active),-61.3% (active),-7.64% (active),-44.8% (active),-32.8% (active),20.7%,-58.4% (active),11%,-39.6% (active)
CCN(CC)c1ccc(/C=N\NC(=O)c2cccc(Nc3ccnc(C(F)(F)F)c3)c2)c(O)c1,23.1%,92.3%,24.4%,13.6%,-1.92% (active),10.3%,16.8%,-38.9% (active),27.3%,21.2%
COc1ccc(-c2cc(-c3ccc(OC)cc3)nc(NCCCNc3ccnc4cc(Cl)ccc34)n2)cc1,-2.21% (active),-14.3% (active),-75.6% (active),76.7%,24.2%,85.3%,83.8%,63.4%,46.2%,33.3%
O=C(N/N=C/c1ccc(O)cc1O)c1ccc(Nc2ccnc(C(F)(F)F)c2)cc1,53.5%,74.9%,46.6%,46.1%,95.3%,41.1%,47.8%,27.6%,44.6%,36.1%
Cc1cc(C)c(-c2c(O)c(Br)c(-c3c(C)cc(C)c(Br)c3C)c(O)c2Br)c(C)c1Br,33.4%,15.2%,-6.91% (active),-42.5% (active),-48.7% (active),31%,-10.2% (active),22.3%,-19% (active),29.6%
COc1cc(Nc2ncccc2NC(=O)c2cn(Cc3cccc(Oc4ccccc4)c3)nn2)cc(OC)c1,86.2%,45.4%,92.3%,66%,74.6%,73.8%,93.4%,93%,104%,67.6%
O=C1/C(=C/c2ccc(C(F)(F)F)cc2)COc2ccc(O)cc21,99.1%,5.54% (active),88.7%,79.4%,102%,85.3%,99.1%,86.7%,98.1%,85.6%
Cn1c(=O)c2c(c3ccccc31)OC(N)=C(C#N)C21C(=O)c2ccccc2C1=O,107%,111%,86.5%,81.6%,91%,93%,102%,91.9%,108%,87.2%
Cc1ccc(N=Nc2c(N)nn(-c3ccccc3)c2N)cc1,27.8%,7.43% (active),39.3%,54.4%,-0.509% (active),54.5%,13.8%,11.4%,63.4%,-2.8% (active)
COc1cc2c3c(n(CCCCNCCCn4c5c(c6cc(OC)c(OC)cc6c4=O)C(=O)c4cc6c(cc4-5)OCO6)c(=O)c2cc1OC)-c1cc2c(cc1C3=O)OCO2,99.1%,85.7%,81.8%,90.4%,107%,89.5%,99.9%,92.8%,94.8%,96.3%

Compound,growth (DU-145 prostate),growth (K-562 leukemia),growth (MALME-3M melanoma),growth (MDA-MB-231 breast),growth (RXF 393 renal),growth (SF-268 CNS),growth (SF-295 CNS),growth (SF-539 CNS),growth (UACC-257 melanoma),growth (M14 melanoma)
COc1ccc(/C=C/C(=O)c2ccc(NC(=O)CSc3nnc(-c4cc(-c5ccccc5)nc5ccccc45)n3-c3ccccc3)cc2)cc1,94.9%,88.8%,98%,87.3%,103%,98.3%,103%,97.8%,105%,99%
NC(=O)OCCn1cc(-c2nc(-c3c[nH]c4ncccc34)cs2)c2ccccc21,64.9%,11.8%,62.4%,49.7%,46.3%,50%,25.5%,33.8%,60.5%,11.8%
C=NNc1ccccc1,100%,75.8%,126%,66.8%,105%,92.3%,100%,101%,98.3%,95.3%
COc1cc(C(=O)c2c(N)ncn2-c2ccccc2)cc(OC)c1OC,100%,76.4%,106%,103%,86.8%,101%,91%,87%,109%,96.1%
NC(=O)c1c(NC(=O)c2ccc(Cl)cc2)sc2c1CCC(=O)C2,98.6%,13.9%,92.7%,86.3%,56.7%,47.5%,96.2%,43.2%,91.6%,51.5%
COc1ccc(Nc2ncccc2NC(=O)c2cn(Cc3cccc(Oc4ccccc4)c3)nn2)cc1OC,84%,28.7%,87.4%,67.9%,86.3%,61.7%,84.2%,95%,92.4%,72.5%
CCSC1=CC(=O)c2ccccc2C1=O,95.1%,2.73% (active),14%,3.95% (active),42.8%,76.5%,97.2%,106%,83.1%,84.1%
COP(=O)(OC)c1nnn(-c2cccc([N+](=O)[O-])c2)c1C,111%,102%,105%,113%,118%,98.2%,111%,93.3%,105%,104%
O=C1NC(=O)c2c1c1c3ccccc3[nH]c1c1oc3cc(Br)ccc3c21,90.2%,55%,87%,80.5%,88.1%,76.4%,52.8%,96.9%,96.4%,65.8%
C[C@H]1[C@H](C)CC[C@]2(C(=O)O)CC[C@]3(C)C(=CC[C@@H]4[C@@]5(C)C[C@@H](Cc6cn([C@@H]7O[C@H](CO)[C@@H](O)[C@H](O)[C@H]7O)nn6)[C@H](O)C(C)(C)[C@@H]5CC[C@]43C)[C@H]12,105%,95.4%,108%,102%,118%,103%,98.8%,109%,90.2%,93.9%
Nc1c(C(=O)O)cc(Cl)cc1[N+](=O)[O-],108%,95.2%,105%,91.3%,88.9%,98%,109%,99.7%,96.8%,96.8%
Fc1ccc(COc2ccc(Nc3ncnc4sc5c(c34)CCCC5)cc2)cc1,96.8%,103%,109%,94.9%,109%,89.8%,89.8%,103%,106%,104%
C=CC(C)(O)CC/C=C(\CO)C(=O)OC1C(C)OC(O[C@](C)(C=C)CC/C=C(\CO)C(=O)O[C@H]2C[C@@]3(C(=O)OC4OC(CO)C(O)C(O)C4OC4OC(C)C(OC5OC(CO)C(O)C5O)C(OC5OC(CO)C(O)C(O)C5O)C4O)C(CC2(C)C)C2=CCC4[C@@]5(C)CC[C@H](OC6OC(COC7OC(C)C(O)C(O)C7OC7OCC(O)C(O)C7O)C(O)C(O)C6NC(C)=O)C(C)(C)C5CC[C@@]4(C)[C@]2(C)C[C@H]3O)C(O)C1O (stereo not given in full),-91.2% (active),22.8%,-56.2% (active),-29.8% (active),-31.3% (active),-53.4% (active),-59.4% (active),6.98% (active),-53.5% (active),-34.1% (active)
NS(=O)(=O)c1ccc(N/C=C/C(=O)c2cc3ccccc3oc2=O)cc1,109%,94.8%,85%,85.2%,102%,95.5%,103%,93%,110%,89.5%
CCN(CC)CCOc1ccc(Nc2ncc3cc(-c4ccc(O)cc4)c(=O)n(C)c3n2)cc1,85.5%,-53.5% (active),-43.8% (active),43.1%,-5.94% (active),45%,98.5%,-1.13% (active),66.6%,57.5%
COc1ccc(/C=C/C(=O)c2cc3c(N)c(C(=O)Nc4ccccc4C)sc3nc2C)cc1,13%,15.3%,51.7%,15.5%,-23.1% (active),32.3%,14.2%,-38.2% (active),64.8%,3.29% (active)
Fc1ccc(CNc2c3ccccc3nc3ccccc23)cc1,34.9%,4.79% (active),25.7%,38.3%,0.247% (active),53.3%,27.6%,13.1%,36%,34.4%
COC(=O)Cc1nc(C#N)c(N(C)C)o1,112%,91.1%,105%,100%,106%,94.8%,100%,99%,95.7%,103%
CCN1CCN(CC(=O)Nc2nc3ccc(NCc4ccc(Br)cc4)cc3s2)CC1,83.9%,-49.7% (active),-68.2% (active),45.6%,63.9%,72.1%,86.4%,39.2%,17.7%,-56.2% (active)
O=C(Cn1nnc2ccccc21)N/N=C/c1ccccc1F,107%,94.3%,102%,91.1%,101%,93.9%,111%,102%,93%,108%
CCN(CCO)CC(C)Nc1ccc([N+](=O)[O-])c2sc3ccccc3c(=O)c12 (stereo not given),41.3%,12.5%,13.4%,48.8%,9.27% (active),36.1%,17.4%,25%,31.5%,29.3%
COCCCOc1cc(C[C@@H](C[C@H](N)[C@@H](O)C[C@H](C(=O)NCC(C)(C)C(N)=O)C(C)C)C(C)C)ccc1OC,124%,103%,109%,102%,104%,117%,93%,103%,104%,109%
